Source: PubChem BioAssay (National Center for Advancing Translational Sciences (NCATS))
Compounds with a hit are over-represented: about 6.8% of the library has one in this group of screens.
SW480 rereplic: inducers of DNA re-replication in SW480 colon cancer cells; SW480 DNA re-replication, Hoechst DNA content imaging, 48 h; Potency, µM (titrated, usually from 46.1 µM), for the others: at the top dose re-replication activation, actives largely listed as activators; actives 1.8% (n = 340,000); AID 624297; further: % of control where 0% means no effect; nearly all actives have a fitted effect of over 55% in size
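Compounds, transferred as 23 nL by pin tool, were incubated with cells for 48 hr; DNA content per nucleus was then quantified by Hoechst staining and fluorescence plate imaging.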
KB-V1 MDR tox: kills drug-selected multidrug resistant KB-V1 cells; KB-V1 MDR cells viability, CellTiter-Glo, 72 h; Potency, µM (series often up to 46.1 µM), actives largely listed as cytotoxic; actives 3.4% (n = 400,000); further: on the % scale 0 is the no-effect control and ±100 the full control effect; nearly all actives have a fitted effect of over 60% in size
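KB-V1 MDR subline cells in DMEM (phenol-red free, 10% FBS) exposed to compounds in qHTS concentration series for 72 h at 37 degrees C. Viability read by CellTiter-Glo luminescence; concentration-effect curves fitted after normalization and correction.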
KB-3-1 cytotox: KB-3-1 parental cell cytotoxicity; KB-3-1 viability, CellTiter-Glo ATP luminescence, 72 h; Potency, µM (top dose mostly 46.1 µM), hits mostly cytotoxic; actives 1.4% (n = 400,000); AID 1347075; further: on the % scale 0 is the no-effect control and ±100 the full control effect; nearly all actives have a fitted effect of over 60% in size
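Here the drug-naive KB-3-1 line serves as comparator for MDR sub-line selectivity; cells received compound titrations, 72 h at 37 °C, then CellTiter-Glo readout.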
PINK1 modulator: changes PINK1 expression. actives 0.2% (n = 410,000). AID 624263. Potency, µM (doses to about 76.6 µM), for the others: top-dose activation (PINK1 increase), hits mostly activators. PINK1 immunofluorescence, high-content cytometry, 24 h; active means well fitted activation curve with a large enough effect; inconclusive means small, poorly fitted or top-dose-only effect; cell line not stated here; further: % of control where 0% means no effect; nearly all actives have a fitted effect of over 65% in size
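Stable cell line treated 24 h with compounds at 5 concentrations (CCCP controls), then fixed and immunostained for PINK1 plus nuclear and cell stains; PINK1 immunofluorescence quantified by laser-scanning microplate cytometry.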
PTAP TSG101 blk: blocks PTAP/TSG101 interaction to inhibit HIV-1 budding | Potency, µM (highest dose often 115 µM), inactives show at the top dose activity change, negative = inhibition, actives largely listed as inhibitors | Q99816 | Fluorescence polarization, FITC-PTAP peptide / Tsg101 binding | 340,000 tested, under 10 active; active means well fitted inhibition curve with a large enough effect in the main read-out, with a control signal flat, not every such curve was filed as active; inconclusive means small, poorly fitted or top-dose-only effect, or effect the other way, or a change in a side signal; inactive means no such curve, though single readings can be large or run the other way; further: % of control where 0% means no effect
Target sequence (Q99816 whole entry, looked up): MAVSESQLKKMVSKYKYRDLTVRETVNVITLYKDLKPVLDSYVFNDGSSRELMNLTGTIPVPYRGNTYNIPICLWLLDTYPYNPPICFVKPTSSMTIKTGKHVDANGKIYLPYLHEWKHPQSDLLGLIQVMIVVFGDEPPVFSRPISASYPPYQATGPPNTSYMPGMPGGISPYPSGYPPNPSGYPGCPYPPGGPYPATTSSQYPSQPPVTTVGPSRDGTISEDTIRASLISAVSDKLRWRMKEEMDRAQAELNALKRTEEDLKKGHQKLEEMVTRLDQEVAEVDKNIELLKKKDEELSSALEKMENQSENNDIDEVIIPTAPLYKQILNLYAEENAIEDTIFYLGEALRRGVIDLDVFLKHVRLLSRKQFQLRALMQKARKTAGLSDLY
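Compounds were pin-transferred onto Tsg101 binding domain (10 uM final) in HEPES pH 7.5 buffer, then FITC-PTAP peptide was added at 50 nM final. After 20 min at RT, polarization reported peptide displacement across a qHTS concentration series.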
MCF10A rerep: inducers of DNA re-replication in MCF 10A breast cells; AID 624296; Potency, µM (doses to about 46.1 µM), for inactives: at the highest dose activity, positive = re-replication, hits mostly activators; MCF 10A DNA re-replication, Hoechst nuclear intensity, 48 h; actives 2.9% (n = 350,000); further: % of control where 0% means no effect; nearly all actives have a fitted effect of over 50% in size
The depositor's hits bear a star; i = inactive; u = inconclusive; x = no result given; ! = not active in a repeat; [ ] = dose if it differs, or a comment. Unless noted, the call rests on the fitted dose curve; in most records, active means well fitted curve in the direction sought with a large enough effect; inconclusive means small, poorly fitted or top-dose-only effect, or another doubt; inactive means no such curve, though single readings can be large; an effect the other way counts as inactive or inconclusive. Potency means the concentration at half of the fitted maximal effect.

SMILES	SW480 rereplic	KB-V1 MDR tox	KB-3-1 cytotox	PINK1 modulator	PTAP TSG101 blk	MCF10A rerep
CCc1cccc(CC)c1NC(=O)c1c(C)oc2ccc(O)c(CN3CCN(C)CC3)c12	x	i	i	0.6%	x	x
CCC(C)(C)n1nnnc1C(C(C)C)N(Cc1ccco1)Cc1cc2cc3c(cc2[nH]c1=O)OCO3 (stereo not given)	u	14.6µM*	u	-7.5%[38.3 µM]	-5.1%	u
Oc1ccc(-c2n[nH]c(C(F)(F)F)c2-c2ccccc2)c(O)c1	-0.5%	u	u	4.8%	-1.1%	u
CCS(=O)(=O)Nc1cc(C(=O)N2CCC[C@H]2CO)c2c(c1)nc(-c1ccccc1)n2C	x	x	x	1.4%	x	x
NS(=O)(=O)c1ccc(N2N=C(c3ccccc3)CC2c2cccc(Br)c2)cc1 (stereo not given)	23.1µM*	u	i	-1.5%	-3.1%	5.17µM*
Cc1cc(O)c(Oc2cc(C)cc(O)c2O)c(O)c1	18.4µM*	i	i	1.1%	0.2%	30.4%
COc1ccc(C(=O)N(Cc2ccco2)Cc2ccco2)cc1	x	x	x	0.9%	x	x
Cc1ccccc1/C=C/c1nc2ccccc2c(=O)n1CCc1ccccc1	-40.9%	2.59µM*	i	u	-0.7%	-2.1%
Cn1c(C(=O)NCc2ccc3c(c2)OCO3)cc2sccc21	3.8%	16.4µM*	i	-3.7%[38.3 µM]	x	-7.2%
CCN(CC(=O)Nc1c(C(=O)OC)[nH]c2ccc(C)cc12)c1ccc2c(c1)OCO2	12.6%	7.31µM*	i	-0.4%	-3.3%	u
O=C(Nc1ccc(Br)cn1)c1cccc(-c2cc3ccccc3oc2=O)c1	u	i	u	0.4%	-11.4%	18.4µM*
COc1ccc(C)cc1Nc1ncnc2c1c(-c1ccccc1)cn2-c1ccc(C)cc1	x	x	x	3.6%	x	x
CC(C)Cc1nc(N2CCN(C(=O)c3ccco3)CC2)c(C#N)c2c1CCCC2	84.8%	i	i	-0.5%	-3.6%	23.1µM*
O=C(CCCOc1ccc(Cl)cc1Cl)N/N=C/c1ccccc1	1.64µM*	u	i	7.0%	1.9%	u
COc1c(C)cc(S(=O)(=O)Nc2cccc(-c3ccc(N4CCOCC4)nn3)c2)c(C)c1C	x	i	20.6µM*	0.1%	x	x
O=C1c2ccccc2C(=O)c2[nH]c(=O)[nH]c21	1.3µM*	10.3µM*	5.17µM*	-1.7%	-8.3%	u
CCOCCCn1c(=NC(=O)c2cccs2)c(C#N)cc2c(=O)n3ccccc3nc21	11.6µM*	i	i	-1.0%	0.3%	u
CCOC(=O)c1cc(OC(=O)c2ccccc2F)n(-c2ccccc2)n1	x	i	i	0.0%	x	x
COc1ccc(C(=O)NCCc2nnc3n2CCN(CC2CC=CCC2)CC3)cc1 (stereo not given)	x	x	x	0.2%	x	x
Cc1c(CNC2CCCCCC2)c(C(=O)O)c(C)n1Cc1c(F)cccc1Cl	x	u	i	-1.1%	x	x
CCOC(=O)c1ccc2nc(Nc3nc4ccc(F)cc4s3)sc2c1	1.5%	u	i	u	1.7%	10.3µM*
Cn1nnnc1Sc1ncnc2scc(-c3ccc(Br)cc3)c12	u	u	11.6µM*	-0.8%	-2.8%	u
COc1cc(O)c(C(CC(=O)N2CCC(C)CC2)c2ccc(OC)c(OC)c2)c(OC)c1 (stereo not given)	x	i	i	x	x	x
CCc1nnc(NC(=O)CSc2nnc(-c3ccccc3O)n2-c2ccc(C)cc2)s1	u	u	u	6.2%	-5.6%	u
COc1ccccc1NC(=O)C(Cc1ccccc1)NS(=O)(=O)c1cccc2nsnc12 (stereo not given)	x	i	i	0.7%	x	x
FC(F)Sc1ccc(-n2cc(-c3ccccc3)[n+]3c2CCC3)cc1	5.9%	i	14.6µM*	0.7%	-3.1%	25.5%
